Most compounds without a hit are left out; they make up all but 19% or so of the library.
IL-1B inflam inh = inhibitors of inflammasome signaling (IL-1 beta secretion). 360,000 tested, 4.7% active. THP-1 LPS/ATP IL-1B secretion, AlphaLISA, 16 h; active compounds read low. activity change, % at 57.5 µM; in the data active means activity change below about -50%; inconclusive means mostly about -30% to -49%
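Secreted IL-1B measured by AlphaLISA bead assay after 16 h compound exposure of THP-1 cells; compounds (final up to 57.5 uM) added 1 h before LPS (250 ng/mL) and ATP (1.25 mM) stimulation; lower signal means less secretion.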
TDP1 inh = blocks human tyrosyl-DNA phosphodiesterase 1 | Potency, µM (highest dose often 130 µM), for the others: at the highest dose activity change, negative = inhibition, hits mostly inhibitors | recombinant TDP1, AlphaScreen DNA substrate cleavage | Q9NUW8 | 350,000 tested, 0.28% active; further: potency means the concentration at half of the fitted maximal effect; nearly all actives have a fitted effect of over 40% in size
Target sequence (Q9NUW8 whole entry, looked up): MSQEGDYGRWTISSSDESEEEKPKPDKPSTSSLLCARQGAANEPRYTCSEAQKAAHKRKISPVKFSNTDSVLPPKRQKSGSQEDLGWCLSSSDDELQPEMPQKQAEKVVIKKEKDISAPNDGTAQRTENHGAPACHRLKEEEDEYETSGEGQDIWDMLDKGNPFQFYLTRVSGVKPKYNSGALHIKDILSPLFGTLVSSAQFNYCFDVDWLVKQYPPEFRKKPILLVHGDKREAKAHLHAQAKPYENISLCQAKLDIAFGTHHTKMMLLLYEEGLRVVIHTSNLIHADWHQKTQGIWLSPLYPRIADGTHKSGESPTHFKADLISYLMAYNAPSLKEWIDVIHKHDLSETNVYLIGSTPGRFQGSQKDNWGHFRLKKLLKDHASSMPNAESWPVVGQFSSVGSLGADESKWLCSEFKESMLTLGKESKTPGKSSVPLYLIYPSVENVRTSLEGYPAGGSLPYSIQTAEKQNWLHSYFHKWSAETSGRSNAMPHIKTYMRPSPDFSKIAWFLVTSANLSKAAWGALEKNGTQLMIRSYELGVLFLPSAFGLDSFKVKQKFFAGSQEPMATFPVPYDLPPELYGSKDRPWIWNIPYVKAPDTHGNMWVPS
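Signal: AlphaScreen proximity between streptavidin donor and anti-FITC acceptor beads on intact substrate. Reaction: Tdp1 1 nM, substrate 15 nM final, 5 min RT after 15 min compound preincubation.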
ELG1 DNA repair = ELG1-dependent DNA repair inhibition; HEK293T ELG1-luciferase reporter, luminescence, 16 h; DNA damage induced by 5-fluorouridine; AID 504467; Potency, µM (titrated, usually from 46.1 µM), without a hit: at the highest dose activity change, negative = inhibition, hits mostly inhibitors; 330,000 tested, 2.3% active; further: potency means the concentration at half of the fitted maximal effect; nearly all actives have a fitted effect of over 55% in size
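In this reporter screen, reduction of luminescence relative to DMSO vehicle indicated activity. Compounds and 5-fluorouridine were added together to 2,000 cells per well, incubated for 16 hr at 37 °C, then developed with ONE-Glo.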
Giardia kill = kills Giardia lamblia. 340,000 tested, 0.15% active. AID 540267. activity change, % at 7.66 µM, hits read low. Giardia lamblia trophozoite viability; in the data active means activity change below about -80%; inconclusive means between about -30% and that limit;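 further: parasites exposed to compound for two days anaerobically before the ATP read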
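Killing of trophozoites was scored by loss of ATP luminescence after a 48 hrs anaerobic exposure to compounds at 37 deg C, using 100 cells per well.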
TDP1 cell noCPT = qHTS for Inhibitors of human tyrosyl-DNA phosphodiesterase 1 (TDP1): qHTS in cells in absence of CPT; DT40 Tdp1-/- hTDP1 cells, no CPT, ATP luminescence, 48 h; 420,000 tested, 15% active; AID 686978, 2013; Potency, µM (highest dose often 46.2 µM), for inactives: at the top dose activity change, negative = growth inhibition, hits mostly inhibitors; further: potency means the concentration at half of the fitted maximal effect; nearly all actives have a fitted effect of over 55% in size
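Compound effects on proliferation are scored in DT40 Tdp1-/-;hTDP1 cells in the absence of CPT. ATP levels (CellTiter-Glo luminescence) are recorded after a ≥48 hr, 37 °C incubation.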
DT40 TDP1 CPT = DT40-hTDP1 cell growth loss with CPT. chicken DT40 Tdp1-/-;hTDP1 cells + 20 nM CPT, ATP luminescence, 48 h. Potency, µM (doses to about 46.2 µM), for inactives: at the highest dose activity change, negative = growth inhibition, most hits filed as inhibitors. 420,000 tested, 12% active; further: potency means the concentration at half of the fitted maximal effect; nearly all actives have a fitted effect of over 55% in size
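Chicken DT40 Tdp1-/- cells complemented with human TDP1, 400 cells/well, exposed to compounds plus 20 nM camptothecin for at least 48 h at 37 C; viability read as ATP content by CellTiter-Glo luminescence.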
An asterisk follows results filed as active; i = inactive; ? = inconclusive; · = not tested or not shown. Unless noted, the call rests on the fitted dose curve; in most records, active means well fitted curve in the direction sought with a large enough effect; inconclusive means small, poorly fitted or top-dose-only effect, or another doubt; inactive means no such curve, though single readings can be large; an effect the other way counts as inactive or inconclusive. On the % scale 0 is the no-effect control and ±100 the full control effect.

SMILES | IL-1B inflam inh | TDP1 inh | ELG1 DNA repair | Giardia kill | TDP1 cell noCPT | DT40 TDP1 CPT
CC(=O)Nc1cccc(-n2nnc(SCC(=O)N(C)c3ccccc3)n2)c1 | 27 | 5% | -4% | 12 | -16% | -5%
CC(C)N1CCc2c(sc(NC(=O)c3ccc(S(=O)(=O)N(C)C4CCCCC4)cc3)c2C(N)=O)C1 | · | 10% | · | · | 18µM* | ?
COc1ccc(S(=O)(=O)N2CCCC(C(=O)N3CCCC3)C2)cc1OC (stereo unspecified) | 4 | 0% | 5% | -20 | -19% | -10%
CCN(CC)Cc1c(O)ccc2c(=O)c(-c3ccc(Cl)cc3)coc12 | 0 | · | 2% | -1 | -21% | ?
Cn1cc(-c2coc3c(C(=O)NCc4ccco4)cccc23)cn1 | -13 | · | · | · | ? | ?
c1ccc(-c2nnc3sc(-c4csc5c4CCCC5)nn23)cc1 | -17 | 3% | ? | -3 | ? | 21µM*
O=C(OC1CCOC1=O)c1ccc(Cl)c(S(=O)(=O)N2CCOCC2)c1 (stereo unspecified) | 9 | 28µM* | 0% | 6 | 5% | -10%
COc1ccc(S(=O)(=O)N2CCCCCC2)cc1C(=O)N(C)CC(=O)Nc1cc(C)ccc1C | -14 | 1% | ? | 7 | -20% | ?
Cc1cc(NC(=S)Nc2ccc(C)c(Cl)c2)n[nH]1 | 40 | -2% | ? | 14 | ? | ?
CCCNC(=O)N(C)C[C@@H]1Oc2cc(C#C[C@H](C)O)ccc2S(=O)(=O)N([C@H](C)CO)C[C@H]1C | 13 | · | · | · | 2% | -14%
CN(C)C(=S)NC1CCS(=O)(=O)C1 (stereo unspecified) | 12 | -5% | 6% | 13 | 4% | 3%
O=C1C(Cl)=C(O)C2(Cl)C(Cl)=C(Cl)C12Cl (stereo unspecified) | 7 | · | · | 24 | -14% | -7%
CC(=O)N(c1nc(CCl)cs1)c1ccc(C)cc1C | 0 | -1% | -2% | 27 | -11% | -4%
O=C(CCS(=O)(=O)c1nc(-c2cccs2)cc(C(F)(F)F)n1)Nc1cc(Br)ccc1O | · | 9% | · | 3 | 1.2µM* | 0.65µM*
Cc1ccc(Cn2ncc3c(N4CCN(C)CC4)ncnc32)cc1 | 2 | 4% | ? | -9 | 10µM* | ?
CCOc1ccccc1N/C(=C(/C(Cl)=C(Cl)Cl)[N+](=O)[O-])n1cncn1 | 13 | 6% | 4% | 23 | ? | -20%
CCN(CC)/C(Sc1ccccc1)=C(/C(Cl)=C(Cl)Cl)[N+](=O)[O-] | -7 | 7% | -8% | 9 | ? | 21µM*
CC(=O)Nc1ccccc1NC(=O)CN(C)S(=O)(=O)c1ccc(C)cc1 | -6 | 2% | 20% | -13 | -14% | -15%
O=C(Nc1ccc(F)cc1)Nc1nnc(Cc2ccccc2F)s1 | 5 | · | -9% | 25 | 13µM* | 16µM*
CCN(CC)S(=O)(=O)c1cccc(-c2nc3n(n2)Cc2ccccc2-3)c1 | -17 | 5% | -2% | -13 | 23µM* | ?
COc1ccc(OC)c(-c2csc(CCn3nc(C)cc3C)n2)c1 | -9 | 6% | -14% | -2 | -15% | -6%
CCN1C(=NCC2CC2)N[C@@H](c2ccccc2)C(C(=O)OC)=C1C | 7 | -2% | 27% | 36 | ? | ?
O=C(c1cc(S(=O)(=O)N2CCN(c3ccccc3)CC2)ccc1Cl)N1CCCC(C(F)(F)F)C1 (stereo unspecified) | -8 | · | 4% | 7 | ? | 15µM*
O=C(CSc1nnc(-c2ccccn2)n1Cc1ccco1)c1ccc(-c2ccccc2)cc1 | -11 | 5% | -23% | 40 | ? | 29µM*
